Source: PubChem BioAssay (Tox21)
Values joined by “and” are separate entries in the source; they are usually repeats but may differ in a detail not shown here. Equal entries are not always repeated. Records with an inconclusive call do not appear. Where a structure was tested more than once in an assay, its records may differ in their call. Active and inactive are the calls of the source. Unless noted, the call rests on the fitted dose curve; in most records, active means well fitted curve in the direction sought with a large enough effect in the repeat runs; inconclusive means weak or mixed curves; inactive means no such curve, though single readings can be large; an effect the other way counts as inactive or inconclusive.

Experiments:
[1] = qHTS assay to identify small molecule agonists of the hypoxia (HIF-1) signaling pathway - cell viability counter screen (AID 1224844; calls by dose curve; further: nearly all actives have a fitted effect of over 50% in size; further: potency means the concentration at half of the fitted maximal effect); details: HRE-bla ME-180 viability, CellTiter-Glo luminescence, 17 h; series mostly up to 76.8 µM
Procedure, shortened: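 Multiplexed with the HRE beta-lactamase assay, this viability read used CellTiter-Glo luminescence (30 min, RT) on HRE-bla ME-180 cells treated 17 hrs with compounds in 0.5% dialyzed FBS medium.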

[2] = qHTS assay to identify small molecule agonists of H2AX (AID 1224845; active means well fitted activation curve with a large enough effect in the signal ratio in the repeat runs, not every such curve was filed as active; the % refers to the signal ratio; further: potency means the concentration at half of the fitted maximal effect); details: CHO-K1 phospho-H2AX Ser139 HTRF, 3 h; series mostly up to 154 µM
Procedure, shortened: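 Wild-type CHO-K1 cells plated overnight, then exposed 3 hr at 37C to compounds at 15 concentrations (0.76% DMSO). Lysed, then HTRF anti-pH2AX(S139)-cryptate/anti-H2AX-d2 detection after 24 hr at room temperature; emissions 665 and 620 nm.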

[3] = qHTS assay to identify small molecule agonists of H2AX - cell viability counter screen (AID 1224847; calls by dose curve; further: nearly all actives have a fitted effect of over 30% in size; further: potency means the concentration at half of the fitted maximal effect; on activity change, negative = cytotoxicity: top concentration of the series differs between compounds); details: CHO-K1 viability, CellTiter-Glo luminescence, 3 h; series mostly up to 154 µM
Procedure, shortened: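 Wild-type CHO-K1 cells (10% FBS medium) were plated overnight at 37C, exposed to compounds at 15 concentrations for 3 hr at 37C (0.76% DMSO final), and viability was read as CellTiter-Glo luminescence after 30 min at room temperature.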

[4] = qHTS assay to identify small molecule antagonists of the estrogen related receptor (ERR) signaling pathway from Tox21 library (AID 1224848); details: ERR reporter cell line, luciferase antagonist mode, 18 h; series mostly up to 92.4 µM; further: nearly all actives have a fitted effect of over 50% in size; further: potency means the concentration at half of the fitted maximal effect
Procedure, shortened: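 Cells: ERR line, 2,000/well; 6 h preincubation 37 C/5% CO2. Cpd in DMSO via pin tool; 18 h, 37 C. ONE-Glo, 30 min RT, luminescence.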

[5] = qHTS assay to identify small molecule agonists of the estrogen related receptor (ERR) signaling pathway from Tox21 library (AID 1224849; calls by dose curve; further: nearly all actives have a fitted effect of over 15% in size); details: ERR reporter cell line, ONE-Glo luciferase, 18 h
Procedure, shortened: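 Six hours post-seeding at 37 C/5% CO2, ERR cells receive DMSO-solubilised compounds; after 18 h at 37 C, ONE-Glo reagent is applied and luminescence recorded.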

[6] = qHTS RealTime-Glo MT Cell Viability Assay in HepG2 cells - 24 hour (AID 1224867); details: RealTime-Glo luminescence; series mostly up to 76.8 µM; further: nearly all actives have a fitted effect of over 50% in size
Procedure, shortened: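 Cell number in HepG2 cultures estimated from NanoLuc luminescence generated by metabolic reduction of a prosubstrate by living cells. The homogeneous, nonlytic format allowed repeated reads at 0, 8, 16, 24, 32 and 40 h of compound exposure.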

[7] = qHTS RealTime-Glo MT Cell Viability Assay in HEK293 cells - 32 hour (AID 1224868); details: RealTime-Glo luminescence; series mostly up to 76.8 µM; further: nearly all actives have a fitted effect of over 50% in size; further: potency means the concentration at half of the fitted maximal effect; on activity change, negative = cytotoxic: top concentration of the series differs between compounds
Procedure, shortened: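 Homogeneous bioluminescent viability format in HEK293 cells (600 cells/well). Following 5 h at 37 C/5% CO2, 23 nL compound was pintooled; the signal was measured repeatedly during 40 h incubation.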

[8] = A CellTox Green Cytotoxicity Assay to monitor cytotoxicity in HEK293 cells - 0 hour (AID 1224869); details: CellTox Green fluorescence; series mostly up to 76.8 µM; further: nearly all actives have a fitted effect of over 50% in size; further: potency means the concentration at half of the fitted maximal effect
Procedure, shortened: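 Seeding of HEK293 cells together with cytotoxicity dye preceded a 5 h incubation at 37 C/5% CO2. Test compounds in DMSO were then added and fluorescence monitored across 40 h.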

[9] = qHTS RealTime-Glo MT Cell Viability Assay in HepG2 cells - 40 hour (AID 1224870); details: RealTime-Glo luminescence; series mostly up to 76.8 µM; further: nearly all actives have a fitted effect of over 50% in size; further: potency means the concentration at half of the fitted maximal effect
Procedure, shortened: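 HepG2 cells mixed with RealTime-Glo MT reagents (NanoLuc plus cell-permeant prosubstrate) were seeded at 600 cells/well, incubated 5 h at 37 C/5% CO2, then pinned with compounds in DMSO; nonlytic luminescence tracked viability during 40 h treatment.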

[10] = qHTS assay to identify small molecule agonists of the hypoxia (HIF-1) signaling pathway (AID 1224846; active means well fitted activation curve with a large enough effect in the signal ratio in the repeat runs, not every such curve was filed as active; the % refers to the signal ratio); details: HRE-bla ME-180 cells, beta-lactamase ratio, 17 h; series mostly up to 76.8 µM
Procedure, shortened: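 Hypoxia-pathway activation was scored as increased beta-lactamase from an HRE-controlled reporter in ME-180 cells; plated at 2,000 cells per well with 0.5% dialyzed FBS, they were exposed 17 hrs to compounds and then given CCF4-AM.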
On the % scale 0 is the no-effect control and ±100 the full control effect.

CCOC(=O)c1cncn1C(C)c1ccccc1 (stereo not drawn)
inactive: Potency [1] | Potency [2] | Potency [3] | Potency [4] | activity change, positive = activation ([5]; at 42.5 µM (top of the series)) -0.608% | Potency [6] | Potency [7] | Potency [8] | Potency [9]

Nc1c(Br)cc(Br)c2c1C(=O)c1ccccc1C2=O
inactive: activity change, negative = cytotoxicity [1] 1.81% [at 15.8 µM] | activation (H2AX phosphorylation) [2] 2.27% [at 31.6 µM] | activity change, negative = cytotoxicity [3] -4.33% [at 31.6 µM] | activity, negative = inhibition [4] 31.1% [at 19 µM] | activity change, negative = cytotoxicity [6] -0.948% [at 15.8 µM] | cytotoxicity [8] -2.18% [at 15.8 µM] | activity change, negative = cytotoxic [9] 16.3% [at 15.8 µM]

CC(C)[C@@H](C(=O)O[C@@H](C#N)c1cccc(Oc2ccccc2)c1)c1ccc(Cl)cc1
inactive: Potency [1] | Potency [2] | Potency [6] | Potency [8] | Potency [9]
active: Potency [3] 16.2 µM

OCCSSCCO
inactive: Potency [1] | Potency [2] | Potency [3] | Potency [6] | Potency [7] | Potency [8] | Potency [9]

COc1ccccc1N1CCNCC1
inactive: Potency [1] | Potency [2] | Potency [3] | Potency [6] | Potency [7] | Potency [8] | Potency [9]

C[C@H]1[C@@H]2Cc3ccc(O)cc3[C@@]1(C)CCN2C
inactive: Potency [1] | Potency [2] | Potency [3] | Potency [4] | activity change, positive = activation ([5]; at 240 µM (top of the series)) 8.81% | Potency [6] | Potency [7] | Potency [8] | Potency [9]

O=C1c2ccccc2C(=O)N1SC(Cl)(Cl)Cl
inactive: activity change, positive = activation ([5]; at 92.4 µM (top of the series)) -68.2% and -64.1% | Potency [8]
active: Potency [1] 3.83 µM and 7.76 µM | Potency [2] 9.93 µM and 16 µM | Potency [3] 12.5 µM | Potency [4] 30.2 µM and 30.6 µM | Potency [7] 6.82 µM and 6.92 µM | Potency [9] 34.2 µM and 15.5 µM

Cc1nc2ccccc2c(=O)n1-c1ccccc1Cl
inactive: Potency [1] | Potency [3] | activity change, positive = activation ([5]; at 92.4 µM (top of the series)) -29.9% | Potency [6] | Potency [8] | Potency [9]
active: Potency [2] 27.8 µM | Potency [7] 21.4 µM

Cc1ccccc1
inactive: Potency [1] | Potency [2] | Potency [3] | Potency [6] | Potency [7] | Potency [8] | Potency [9]

CCC(C)(C)c1ccc(O)c(C(C)(C)CC)c1
48.5 µM (active) and inactive: Potency [7]
60.4 µM (active) and inactive: Potency [4]
inactive: activity change, positive = activation ([5]; at 92.4 µM (top of the series)) -59% and -10.3% | Potency [8] | Potency [9]
active: Potency [1] 19.3 µM and 24.5 µM | Potency [2] 56 µM and 35.7 µM | Potency [3] 88.8 µM and 40.1 µM

CC(C)(C)N(NC(=O)c1ccc(Cl)cc1)C(=O)c1ccccc1
inactive: Potency [1] | Potency [2] | Potency [3] | activity change, positive = activation ([5]; at 92.4 µM (top of the series)) -30.6% | Potency [6] | Potency [8] | Potency [9]

Nc1ccccc1C(=O)OCCc1ccccc1
inactive and 43.6 µM (active): Potency [8]
inactive: Potency [1] | Potency [2] | Potency [4] | Potency [6] | Potency [9]
active: Potency [3] 101 µM and 89.8 µM | activity change, positive = activation ([5]; at 92.4 µM (top of the series)) 18.1% and 10.8% | Potency [7] 24.5 µM

CC(C)(C#N)C(C)(C)C#N
inactive: Potency [1] | Potency [2] | Potency [3] | Potency [4] | activity change, positive = activation ([5]; at 92.4 µM (top of the series)) -14.1% | Potency [7] | Potency [8] | Potency [9]

O=C(Cl)OCCOCCOC(=O)Cl
inactive: Potency [1] | Potency [2] | Potency [3] | Potency [4] | activity change, positive = activation ([5]; at 92.4 µM (top of the series)) 1.12% | Potency [6] | Potency [7] | Potency [8] | Potency [9]

NC(=O)CF
inactive: Potency [1] | Potency [2] | outcome [10] | Potency [7] | Potency [8] | Potency [9]

CCC1(CC)C(=O)NC(=O)NC1=O
inactive: Potency [1] | Potency [2] | Potency [3] | Potency [6] | Potency [7] | Potency [8] | Potency [9]

CCOC(C(=O)OCCN(C)C)(c1ccccc1)c1ccccc1
inactive: Potency [1] | Potency [2] | Potency [3] | Potency [4] | activity change, positive = activation ([5]; at 42.5 µM (top of the series)) -1.78% | Potency [6] | Potency [7] | Potency [8] | Potency [9]

C[N+]1(CCC(C(N)=O)(c2ccccc2)c2ccccc2)CCCCC1
inactive: Potency [1] | Potency [2] | Potency [3] | Potency [6] | Potency [7] | Potency [8] | Potency [9]
